Results published in PubChem BioAssay (NCATS).
Records with an inconclusive call do not appear. Entries that show only a call come without a potency. Active and inactive are the calls of the source. The call rests on the fitted dose curve; in most records, active means well fitted inhibition curve with a large enough effect; inconclusive means small, poorly fitted or top-dose-only effect; inactive means flat fitted curve, though single readings scatter.

Experiments:
[1] = biological target: Glutathione peroxidase 1 (Homo sapiens) (UniProt P07203); assay: Primary qHTS Assay for Inhibitors of Recombinant Selenoprotein Glutathione Peroxidase 1 (GPX1) (AID 1845191); details: recombinant GPX1, GR-coupled NADPH fluorescence, 15 min; series mostly up to 48.8 µM; further: nearly all actives have a fitted effect of over 65% in size
Glutathione peroxidase 1 (Homo sapiens), sequence (P07203 whole entry, looked up): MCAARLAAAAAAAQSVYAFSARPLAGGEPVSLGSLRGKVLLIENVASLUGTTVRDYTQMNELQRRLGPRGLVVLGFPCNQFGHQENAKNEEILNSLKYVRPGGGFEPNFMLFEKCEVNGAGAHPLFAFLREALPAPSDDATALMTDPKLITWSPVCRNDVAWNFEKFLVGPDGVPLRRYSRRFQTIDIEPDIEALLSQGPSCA
Method in brief: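 GPX1 10 nM, GR 100 nM, GSH 1 mM, NADPH 0.5 mM, CHP 0.5 mM (final). 30-min cpd preincubation, RT. Ex340/Em450 read t=0, t=15 min.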

[2] = biological target: Phospholipid hydroperoxide glutathione peroxidase GPX4 (Homo sapiens) (UniProt P36969); assay: Primary qHTS Assay for Inhibitors of Recombinant Selenoprotein Glutathione Peroxidase 4 (GPX4) (AID 1845192); details: recombinant GPX4, GR-coupled NADPH fluorescence, 15 min; series mostly up to 50 µM; further: nearly all actives have a fitted effect of over 65% in size
Phospholipid hydroperoxide glutathione peroxidase GPX4 (Homo sapiens), sequence (P36969 whole entry, looked up): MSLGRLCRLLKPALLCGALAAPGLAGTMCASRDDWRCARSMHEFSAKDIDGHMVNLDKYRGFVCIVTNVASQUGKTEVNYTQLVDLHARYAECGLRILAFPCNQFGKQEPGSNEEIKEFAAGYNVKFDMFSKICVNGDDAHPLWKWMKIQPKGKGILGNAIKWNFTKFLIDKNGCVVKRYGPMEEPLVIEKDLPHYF
Method in brief: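 qHTS, GR-coupled: GPX4 200 nM + cpd 30 min RT → GSH 1 mM, NADPH 0.5 mM, GR 100 nM → CHP 0.5 mM start; fluor 340/450 at t0 and t15 min; no-enzyme wells as control.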

[3] = biological target: Luciferin 4-monooxygenase (Photinus pyralis) (UniProt P08659); assay: Primary firefly luciferase (FLuc) qHTS assay for identification of artifact compounds. (AID 1845220); details: purified firefly luciferase, luminescence, 5 min; series mostly up to 54.1 µM; further: nearly all actives have a fitted effect of over 60% in size
Method in brief: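 In this counter-screen for luciferase artifacts, test compounds met substrate (10 uM each luciferin and ATP) before 10 nM enzyme started the reaction. Light output was measured 5 min later.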

| SMILES | Potency [1] | Potency [2] | Potency [3] |
| --- | --- | --- | --- |
| O=C(CO)N1CCC(c2[nH]nc(-c3ccc(Cl)cc3)c2-c2ccncn2)CC1 | inactive | inactive | inactive |
| CC(C)(O)CC(=O)NCCn1ccc2ncnc(Nc3ccc(Oc4cccc(C(F)(F)F)c4)c(Cl)c3)c21 | inactive | inactive | inactive |
| Cc1ccccc1C(=O)c1ccc(Nc2ccc(Br)cc2N)cc1Cl | inactive | inactive | inactive |
| Clc1ccc(COC(Cn2ccnc2)c2ccc(Cl)cc2Cl)c(Cl)c1 (configuration not stated) | inactive | inactive | – |
| CC1CCN(c2cc(N3CCN(C)CC3)ccc2NC(=O)c2cc(C#N)c[nH]2)CC1 | inactive | inactive | inactive |
| COc1ccc(-c2cc3nccn3c(Nc3ncccc3C(N)=O)n2)cc1OC | inactive | inactive | inactive |
| COc1ccc(CCC(=O)Nc2nc3ccc(Cl)cc3s2)cc1OC | inactive | – | inactive |
| CC(C)(OCc1nn(Cc2ccccc2)c2ccccc12)C(=O)O | inactive | inactive | inactive |
| NC1(C(=O)N[C@@H](CCO)c2ccc(Cl)cc2)CCN(c2ncnc3[nH]ccc23)CC1 | inactive | – | inactive |
| NC(=O)c1noc([C@H](CCCC2CCCCC2)CC(=O)NO)n1 | inactive | inactive | inactive |
| COc1nccc(-c2c(-c3ccc(F)cc3)ncn2C2CCC(O)CC2)n1 (configuration not stated) | inactive | – | inactive |
| O=C1NC(=O)C(c2cnc3ccccn23)=C1c1cn2c3c(cccc13)CN(C(=O)N1CCOCC1)CC2 | inactive | inactive | inactive |
| Cn1cnc(-c2cc3nccc(Oc4ccc(NC(=S)NC(=O)Cc5ccccc5)cc4F)c3s2)c1 | inactive | – | inactive |
| Nc1ccc(-c2ccc3ncc4ccc(=O)n(-c5cccc(C(F)(F)F)c5)c4c3c2)cn1 | inactive | inactive | inactive |
